The list is not random: actives were taken first. Their share in the collection is about 9.2%.
Rab9 promoter act = qHTS Assay for Rab9 Promoter Activators; Potency, µM (series often up to 9.22 µM), for the others: top-dose activation, negative = inhibition, most hits filed as activators; Huh7 Rab9 promoter-luciferase reporter, luminescence, 24 h; 320,000 compounds, 2.8% hits; AID 485297, 2010; also: % of control where 0% means no effect; nearly all actives have a fitted effect of over 60% in size
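Luminescence from Amplite-detected luciferase (10 minutes, ambient) reports Rab9 promoter activation. Before that, stable Rab9-luciferase Huh7 cells (1500/well, reduced-serum OP-MEM I plus 10% FBS) were exposed to compound for 24 hours at 37C.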
ELG1 genotoxic = qHTS screen for small molecules that induce genotoxicity in human embryonic kidney (HEK293T) cells expressing luciferase-tagged ELG1; HEK293T ELG1-luciferase reporter, luminescence, 16 h; Potency, µM (highest dose often 46 µM), inactives show at the top dose activity change, positive = activation, actives largely listed as activators; 330,000 compounds, 1.3% hits; AID 504466, 2011; also: % of control where 0% means no effect; nearly all actives have a fitted effect of over 60% in size
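HEK293T cells expressing luciferase-tagged ELG1 were treated with compound or DMSO for 16 hr at 37°C. Luciferase activity was then read after 30 min with ONE-Glo at room temperature; rising signal flags genetic stress.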
NPC1 prom act = qHTS Assay for NPC1 Promoter Activators. Potency, µM (top dose mostly 9.22 µM), for the others: at the highest dose activation, actives largely listed as activators. Huh7 NPC1 promoter luciferase reporter, 24 h. 320,000 compounds, 2.4% hits; also: % of control where 0% means no effect; nearly all actives have a fitted effect of over 60% in size
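Luminescence from an NPC1 promoter-driven luciferase reporter in stably transfected Huh7 cells was measured after 24 h compound treatment at 37 °C, followed by 10 min ambient incubation with luciferase detection reagent.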
SMN2 splice up = qHTS Assay for Enhancers of SMN2 Splice Variant Expression. HEK293 SMN2-luciferase splicing reporter, luminescence, 30-36 h. Potency, µM (highest dose often 46.1 µM), inactives show top-dose activity change, positive = activation, most hits filed as activators. 210,000 compounds, 2.8% hits. AID 1458, 2008; also: % of control where 0% means no effect; nearly all actives have a fitted effect of over 55% in size
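qHTS luciferase splicing reporter: luminescence rises when SMN2 exon 7 is included in transfected HEK293 cells. Compound exposure lasted 30-36 h at 37C, with 4.5 mM final sodium butyrate as control, followed by a ONE-Glo read.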
ELG1 repair inh = qHTS screen for small molecules that inhibit ELG1-dependent DNA repair in human embryonic kidney (HEK293T) cells expressing luciferase-tagged ELG1; HEK293T ELG1-luciferase reporter, luminescence, 16 h; DNA damage induced by 5-fluorouridine; Potency, µM (series often up to 46.1 µM), for inactives: at the top dose activity change, negative = inhibition, hits mostly inhibitors; 330,000 compounds, 2.3% hits; also: % is scaled to controls: 0 for no effect and ±100 for the full control effect; nearly all actives have a fitted effect of over 55% in size
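Reporter activity after DNA damage by 5-fluorouridine is monitored. Compound-treated cells incubate 16 hr at 37 °C, then ONE-Glo is added for 30 min before luminescence reading.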
FLuc counter = qHTS profiling assay for firefly luciferase inhibitor/activator using purifed enzyme and Km concentrations of substrates (counterscreen for miR-21 project). purified FLuc, Km substrates, luminescence inhibition. Potency, µM (doses to about 57.5 µM), for inactives: top-dose activity change, negative = inhibition, actives largely listed as inhibitors. 360,000 compounds, 6.9% hits. AID 588342, 2011;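 also: plate controls were vehicle for no effect and reference inhibitor for full effect; nearly all actives have a fitted effect of over 55% in size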
Target sequence (P08659 whole entry, looked up): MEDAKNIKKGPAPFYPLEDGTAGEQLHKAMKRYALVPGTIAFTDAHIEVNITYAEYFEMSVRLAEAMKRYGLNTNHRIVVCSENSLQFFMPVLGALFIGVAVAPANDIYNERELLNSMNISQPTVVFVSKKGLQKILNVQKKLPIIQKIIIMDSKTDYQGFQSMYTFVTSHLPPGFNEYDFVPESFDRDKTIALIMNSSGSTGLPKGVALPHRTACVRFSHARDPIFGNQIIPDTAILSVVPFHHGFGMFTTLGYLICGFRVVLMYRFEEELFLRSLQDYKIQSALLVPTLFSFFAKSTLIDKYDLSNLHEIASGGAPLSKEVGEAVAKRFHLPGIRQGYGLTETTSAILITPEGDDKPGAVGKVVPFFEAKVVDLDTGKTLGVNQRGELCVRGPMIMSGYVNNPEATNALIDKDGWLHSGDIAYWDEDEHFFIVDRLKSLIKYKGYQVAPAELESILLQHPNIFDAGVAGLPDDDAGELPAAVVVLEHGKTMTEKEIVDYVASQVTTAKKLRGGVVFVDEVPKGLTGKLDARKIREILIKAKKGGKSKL
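Purified P. pyralis luciferase, 10 nM final, with Km-level 10 uM D-luciferin and 10 uM ATP in 50 mM Tris acetate pH 7.5, 10 mM Mg acetate, 0.01% Tween-20, 0.05% BSA; 6-point qHTS titration about 60 µM downward; luminescence read.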
The depositor's hits bear a star; ? = inconclusive; / = no result shown; ! = a repeat was not active; [ ] = remark or other dose. Calls follow the shape of the dose curve; as a rule, active = well fitted curve in the direction sought with a large enough effect; inconclusive = small, poorly fitted or top-dose-only effect, or another doubt; inactive = no such curve, though single readings can be large; an effect the other way counts as inactive or inconclusive. Potency is read from the fitted curve at half-maximal effect.

SMILES	Rab9 promoter act	ELG1 genotoxic	NPC1 prom act	SMN2 splice up	ELG1 repair inh	FLuc counter
COc1cccc(/C=C/C(=O)c2ccc3c(c2)OCCO3)c1OC	?	?	3.2µM*	/	?	0.76µM*
Cc1cnc(C(=O)Nc2ccc(N3CCCCC3)cc2)cn1	3.2µM*	?	3.5µM*	11µM*	?	7.6µM*
COc1ccc(C(=O)Nc2cccc(-c3cn4ccsc4n3)c2)cc1OC	/	/	/	/	/	3.4µM*
COC(=O)C1CCCCN1C(=O)c1cc(COc2cccc3cnccc23)on1 (stereo not drawn)	-31%	-11%	-26%	/	1.5µM*	-3%
Cc1ccc(S(=O)(=O)N2CCOCC2)cc1C(=O)OCC(=O)N(Cc1ccccc1)C(C)C	-7%	-6%	-6%	/	21µM*	3%
CCCCCC(=O)Nc1ccc2ccccc2c1	?	?	?	?	?	13µM*
Cc1cccc(NC(=O)c2ccccc2Br)n1	-6%	16%	8%	8%	?	?
COc1ccccc1C(=O)/C=C/c1ccc(N2CCCCC2)c([N+](=O)[O-])c1	?	?	?	-84%	?	6µM*
CCOc1ccc(Nc2nc(N)nc(CSC(=S)N3CCN(c4ccccc4)CC3)n2)cc1	0%	-12%	2%	/	10µM*	-10%
CCCCNC(=O)c1cc(-c2ccc3c(c2)OCO3)on1	2µM*	?	3.5µM*	/	?	2.7µM*
CCc1ccc(S(=O)(=O)Nc2cccc(-c3ccc(N4CCCCC4)nn3)c2)s1	/	/	/	/	/	2.7µM*
Cc1c(C(=O)Nc2ccccn2)sc2nc3n(c(=O)c12)CCC3	0.89µM*	?	1.3µM*	/	?	9.5µM*
COc1ccc(CNC(=O)C(c2cccs2)N(Cc2ccco2)C(=O)Cc2cccs2)cc1 (stereo not drawn)	-1%	-11%	-1%	-16%	15µM*	-4%
O=C(Nc1cccc(Cl)c1)Nc1ccc2nccnc2c1	2.2µM*	-2%	2.8µM*	/	?	19µM*
c1ccc(-c2cc3nccc(-c4ccccn4)n3n2)cc1	2.2µM*	?	2.5µM*	/	?	9.5µM*
Cc1ccc(S(=O)(=O)Nc2ccc(O)c3ncccc23)cc1	-17%	5%	-34%	-108%	3.3µM*	5%
Cc1ccc2nc(NC(=O)c3ccc(NS(=O)(=O)c4cccs4)cc3)sc2c1	16%	9%	15%	-8%	-2%	12µM*
O=c1nc(/C=C/c2ccc(O)c(O)c2)oc2ccccc12	?	21µM*	?	/	?	8.5µM*
CCCc1cc(C(=O)Nc2sc(C)c(CC)c2C#N)no1	0%	7%	6%	6%	24%	-14%
CCOc1ccc(-c2ccc(SC)nn2)cc1	0.32µM*	?	0.63µM*	0.79µM*	?	0.48µM*
Cc1ccc(S(=O)(=O)N2CCN(CC(=O)Nc3ccc(N4CCOCC4)cc3)CC2)cc1C	-13%	2%	0%	-5%	0%	0%
CSc1ncccc1C(=O)OCC(=O)NC(N)=O	-8%	4%	7%	7%	21%	-2%
CCOC(=O)CCNC(=O)N1CCCC(N(C)CCc2ccccc2)C1 (stereo not drawn)	1%	3%	1%	/	7%	5%
Cc1cc(C)c(S(N)(=O)=O)c(C)c1N(C)S(=O)(=O)c1ccc(Cl)cc1	0%	-7%	-1%	/	-14%	0%
CCOc1ccc(CN2CCN(C(=O)c3cccc4ccccc34)CC2)cc1	-18%	-2%	-6%	/	?	-2%
SMILES	Rab9 promoter act	ELG1 genotoxic	NPC1 prom act	SMN2 splice up	ELG1 repair inh	FLuc counter
O=C(Nc1cccc(-c2nc3ccccc3c(=O)o2)c1)c1ccccc1	1%	5%	2%	-30%	4%	-4%
Cc1cc(C(=O)N/N=C/c2cc(Br)c(Br)o2)n[nH]1	27%	16%	15%	/	?	-4%
O=C(CCNC(=O)c1ccc(Br)cc1)NCc1cccnc1	0%	-6%	5%	/	15%	0%
S=C(NCc1ccccc1)Nc1ccc(Oc2ccccc2)cc1	-3%	-7%	-5%	/	-20%	-21%
CN(CC(=O)Nc1ccc2c(c1)OCO2)S(=O)(=O)c1cccs1	?	?	?	/	?	17µM*
COc1ccc(CCNC(=O)c2ccc3c(c2)ncn3-c2ccc(C)cc2C)cc1OC	/	/	/	/	/	2%
c1cncc(-c2noc(-c3cccc4ccccc34)n2)c1	?	8.2µM*	16%	8%	?	7.6µM*
CCCNC(=O)COC(=O)c1ccccc1OCC(=O)Nc1ccc(Br)cc1	-4%	7%	-4%	-4%	14%	-2%
O=C(NCC1CCN(Cc2ccccc2F)CC1)C1CCCN(c2ncnc3c2nc2n3CCCCC2)C1 (stereo not drawn)	-2%	-8%	-3%	/	7.3µM*	-1%
Cc1ccc2nc(-c3cccc(Br)c3)cc(C(=O)NC3=NCCS3)c2c1	0%	-9%	-1%	9%	21µM*	5.4µM*
CC(C)(C)C(=O)Nc1ccc(Cl)c(-c2nc3ccccc3[nH]2)c1	/	/	/	/	/	-10%
CCOC(=O)c1sc2nc(CSc3ccccc3)nc(N3CCCN(C)CC3)c2c1C	-39%	-15%	-4%	-7%	?	-3%
O=C(COc1cc2oc(=O)c3c(c2cc1Cl)CCC3)Nc1ccc(CN2CCOCC2)cc1	2%	3%	0%	/	26%	2%
CC(=O)N1[C@H](C)C=C[C@]1(Cc1ccccc1)C(=O)NCCN1CCOCC1	/	/	/	0%	/	/
O=C(/C=C/c1ccccc1)OCN1C(=O)c2ccccc2C1=O	0%[1.84 µM]	0%	-4%	/	1%	4%
Cc1ccc(-c2nnc(-c3ccc(Br)cc3)o2)o1	3.2µM*	?	?	13µM*	?	3µM*
CCOC(=O)c1ccc2nc(C)c(CC)c(Cl)c2c1	-13%	0%	8%	/	?	?

Screening data deposited in PubChem by National Center for Advancing Translational Sciences (NCATS).
